Compound activity deposited in PubChem by The Scripps Research Institute Molecular Screening Center.
Most compounds without a hit are left out; they make up all but 1.5% or so of the library.
DAGLB inh – DAGLB lipase inhibitors, primary screen, biochemical, fluorescence, HTS. Diacylglycerol lipase-beta (Homo sapiens), Q8NCG7. HEK293T DAGLB membrane lysate, EnzChek fluorogenic substrate. inhibition, % at 5.17 µM. 0.059% of 340,000 active. AID 504411, 2011; in the data active means inhibition above about 34%;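 further: 0% = enzyme with vehicle and 100% = wells lacking enzyme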
PLC-beta3 inh – human PLC-beta3 inhibitors, primary screen, biochemical, fluorescence; 1-phosphatidylinositol 4,5-bisphosphate phosphodiesterase beta-3 (Homo sapiens), Q01970; Purified PLC-beta3, fluorogenic substrate; inhibition, % at 12.2 µM; 0.18% of 370,000 active; AID 720704, 2013; in the data active means inhibition above about 11%;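 further: 0% = median of compound wells on plate and 100% = full blocker control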
PLC-gamma1 inh – PLC-gamma1 enzyme inhibitors, primary screen, biochemical, fluorescence, purified enzyme. 1-phosphatidylinositol 4,5-bisphosphate phosphodiesterase gamma-1 (Homo sapiens), P19174. fluorogenic substrate. inhibition, % at 12.2 µM. 0.84% of 370,000 active
sPLA2-III inh – human group III sPLA2 inhibitors, primary screen, biochemical, QFRET, BODIPY PC-A2 liposome substrate. Group 3 secretory phospholipase A2 (Homo sapiens), Q9NZ20. 0.56% of 370,000 active. inhibition, % at 12.2 µM. QFRET BODIPY PC-A2 liposome hydrolysis, fluorescence;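 active means inhibition above mean plus 3 SD of compounds lying within the high and low control bounds, cut at about 19% in these data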;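 further: 0% = median of test compound wells and 100% = no enzyme DMSO wells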
Target sequence (Q9NZ20 whole entry, looked up): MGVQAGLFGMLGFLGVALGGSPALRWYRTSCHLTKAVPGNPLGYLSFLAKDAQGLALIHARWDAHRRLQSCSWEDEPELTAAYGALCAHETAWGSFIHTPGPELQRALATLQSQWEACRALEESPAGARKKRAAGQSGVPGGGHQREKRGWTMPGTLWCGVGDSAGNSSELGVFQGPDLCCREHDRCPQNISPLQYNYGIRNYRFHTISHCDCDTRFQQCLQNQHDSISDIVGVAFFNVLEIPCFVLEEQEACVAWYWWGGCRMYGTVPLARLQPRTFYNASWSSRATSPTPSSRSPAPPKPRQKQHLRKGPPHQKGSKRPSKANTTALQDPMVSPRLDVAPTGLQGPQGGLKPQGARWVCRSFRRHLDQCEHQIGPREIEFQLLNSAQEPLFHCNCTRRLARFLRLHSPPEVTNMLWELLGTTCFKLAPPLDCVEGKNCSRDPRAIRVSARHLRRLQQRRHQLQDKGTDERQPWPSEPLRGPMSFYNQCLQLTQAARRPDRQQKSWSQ
PLCgamma1 ctr – PLC-gamma1 enzyme inhibitors, counter-screen for PLC-beta3 inhibitor project, biochemical, fluorescence; 3.1% of 3,300 active; inhibition, % at 12.3 µM; shares compounds with PLC-gamma1 inh; purified PLC-gamma1, fluorogenic substrate
PLCbeta3 conf – PLC-beta3 inhibitor confirmation, biochemical, fluorescence, purified enzyme; 1% of 3,300 active; fluorogenic substrate fluorescence; inhibition, % at 12.3 µM; shares compounds with PLC-gamma1 inh; AID 743261, 2014; in the data active means inhibition above about 11%
sPLA2 confirm – human group III sPLA2 inhibitors, confirmation, biochemical, QFRET, triplicate; shares compounds with sPLA2-III inh; recombinant hGIII-sPLA2, BODIPY PC-A2 QFRET fluorescence; inhibition, % at 12.2 µM; 34% of 2,000 active; AID 743280, 2014;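 active means mean inhibition across triplicates above the hit cutoff set in the earlier primary screen, cut at about 19% in these data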;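 further: 0% = enzyme with DMSO and 100% = DMSO wells lacking enzyme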
535nm interf – 535nm fluorescence optical interference, confirmation, artefact control for HGIII-sPLA2 inhibitor project, biochemical, QFRET; shares compounds with sPLA2-III inh; BODIPY FL product fluorescence interference; inhibition, % at 12.2 µM; 8.5% of 2,000 active; AID 743282, 2014;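 active means average inhibition above the solvent-only control mean plus 3 SD, cut at about 6% in these data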;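 further: 0% = DMSO with substrate plus product and 100% = DMSO with substrate alone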
BODIPY interf DR – 535nm fluorescence optical interference, dose response, artefact control for HGIII-sPLA2 inhibitor project, biochemical, QFRET; 240 tested, under 10 active; IC50, µM; shares compounds with sPLA2-III inh; BODIPY FL product fluorescence interference, cell-free;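 active means IC50 at or below 10 µM; inactive means IC50 above 10 µM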
Active calls of the source: *; nt = not tested or not shown. Unless noted, no stated cut-off is given here; in the data, active means inhibition above about 9.5%; inactive means the rest.

SMILES	DAGLB inh	PLC-beta3 inh	PLC-gamma1 inh	sPLA2-III inh	PLCgamma1 ctr	PLCbeta3 conf	others
O=C(N/N=C/c1c(O)ccc2ccccc12)c1ccc(Br)o1	1	-59	-41	19*	nt	nt	sPLA2 confirm=-2;535nm interf=-2
CCCCc1nc2ccccc2c(=O)n1NC(=O)c1c(O)c2c(n(CC(C)C)c1=O)CCCC2	-1	0	13*	0	-3	-3
N/C(=N\OC(=O)COc1ccc([N+](=O)[O-])cc1)c1ccncc1	-1	0	1	6	nt	nt
O=[N+]([O-])c1ccc(N/N=C/c2cccc(O)c2O)c(S(=O)(=O)N2CCOCC2)c1	13	-5	15*	31*	-4	-5	sPLA2 confirm=39*;535nm interf=15*
O=C(Nc1ccc(N2CCOCC2)c2nonc12)C1CCCC1	1	-2	-1	-9	nt	nt
Cc1ccccc1NC(=S)c1nc2ccccc2[nH]1	-4	3	10*	45*	0	1	sPLA2 confirm=31*;535nm interf=3;BODIPY interf DR=>122
CCN(C[C@@H]1[C@@H](c2ccccc2)[C@H](CO)N1S(C)(=O)=O)C(=O)C1CCC1	nt	1	0	4	nt	nt
Cc1occc1C(=O)N/N=C/c1c(O)ccc2ccccc12	5	-20	-13	23*	nt	nt	sPLA2 confirm=-1;535nm interf=2
COc1ccc(C(=O)NC(=S)Nc2cccc(NC(=O)c3ccco3)c2)cc1[N+](=O)[O-]	0	5	13*	28*	-1	1	sPLA2 confirm=10;535nm interf=2
O=C(NNS(=O)(=O)c1ccccc1)c1csc(-c2cccnc2)n1	3	-7	4	-12	nt	nt
CCC(C)CNC(=O)c1cn(C(C)c2ccccc2)nn1 (stereo not drawn)	nt	-1	-3	7	nt	nt
Cn1c(Cn2c3ccccc3c3ccccc32)n[nH]c1=S	8	0	3	7	nt	nt
O=C(OCn1nnc2ccccc2c1=O)c1cc(-c2ccccc2)nc2ccccc12	-1	2	0	23*	nt	nt	sPLA2 confirm=-4;535nm interf=-2
CCOc1ccc(NC(=O)NCc2ccc3c(c2)OCO3)cc1	-3	-7	9.5*	-1	-8	-4
COc1ccccc1OCC(O)Cn1nc(C)cc1C (stereo not drawn)	-2	2	0	-1	nt	nt
Oc1ccccc1/C=N/Nc1ccccc1	0	0	-3	-5	nt	nt
COc1cc(C(=O)NCc2ccc(C)cc2)ccc1OC(F)F	-4	-3	9.7*	10	1	-6
O=C(Nc1nc(-c2ccc(Br)cc2)cs1)c1cccnc1	9	-2	-2	3	nt	nt
CCN(CC)C(=O)CC[C@H]1CC[C@]2(CCCN(c3ccccc3)C2)O1	nt	-9	-5	12	nt	nt
Cc1ccccc1N1CCN(C(=S)c2ccccc2)CC1	-10	-3	-2	21*	nt	nt	sPLA2 confirm=10;535nm interf=-3
O=C1/C(=C/c2ccco2)SC(=S)N1c1cccnc1	2	-18	12*	-10	-1	-14
O=[N+]([O-])c1cc(C=NN2CCN(Cc3ccccc3Cl)CC2)ccc1Cl	nt	-7	4	16	nt	nt
O=c1ccnc2n1COCS2	1	0	12*	12	-5	-1
CC(C)(CO)Cc1cc(C(C)(C)C)c(O)c(C(C)(C)C)c1	-3	4	11*	20*	-7	-4	sPLA2 confirm=-2;535nm interf=-9
O=C(Nc1cc(Cl)ccc1F)C1CCCN1S(=O)(=O)c1cccc2cccnc12 (stereo not drawn)	nt	3	3	6	nt	nt
SMILES	DAGLB inh	PLC-beta3 inh	PLC-gamma1 inh	sPLA2-III inh	PLCgamma1 ctr	PLCbeta3 conf	others
O=C(c1ccc(Br)cc1)c1cc([N+](=O)[O-])ccc1N1CCCCC1	-6	0	14*	5	-5	-8
CC(Oc1ccccc1)C(=O)Nc1cccc(NC(=O)c2ccco2)c1 (stereo not drawn)	-1	6	11*	-1	-5	-1
O=C1C=CC(=O)N1c1ccc(O)cc1	0	-6	2	8	nt	nt
CCOC(=O)[C@@]12CCCC3=C1N(CCC3)C(=O)[C@H]2CC(=O)NCCc1ccccc1OC	nt	-4	1	6	nt	nt
O=C(C1CCCN(S(=O)(=O)c2ccc(F)cc2)C1)N1CCN(Cc2ccccc2)CC1 (stereo not drawn)	nt	4	1	1	nt	nt
Cc1ccc(CN(C(=O)Cn2nnc3ccccc32)C(C(=O)NCc2ccco2)c2ccc(C)o2)cc1 (stereo not drawn)	-3	1	1	-8	nt	nt
O=c1c(Cl)c(NCC2CCCO2)cnn1C12CC3CC(CC(C3)C1)C2 (stereo not drawn)	-2	-1	12*	15	-7	-2
O=C(NCCN1CCC(Cc2ccccc2)CC1)C1CCCN(S(=O)(=O)c2cccs2)C1 (stereo not drawn)	nt	0	-1	-19	nt	nt
CC1CN(c2ccc([N+](=O)[O-])c(NCCOc3ccccc3)c2)CCN1 (stereo not drawn)	4	11*	8	39*	0	1	sPLA2 confirm=10;535nm interf=-25
O=C(CNC(=O)c1ccc(Br)o1)Nc1ccc(N2CCCCCC2)cc1	4	-11	0	11	nt	nt
CC(=O)Nc1ccc(S(=O)(=O)NCC(=O)OCC(=O)N2CCc3ccccc32)cc1	-2	1	13*	2	-9	-6
COc1ccc(/C=N/NC(=O)c2ccc3c(c2)OCCO3)cc1[N+](=O)[O-]	-4	-3	11*	24*	-10	-3	sPLA2 confirm=7;535nm interf=-3
CCOC(=O)C(NC(=O)Nc1ccc(Cl)cn1)(Oc1ccc(F)cc1)C(F)(F)F (stereo not drawn)	-1	0	-9	25*	nt	nt	sPLA2 confirm=-1;535nm interf=-8
